# High-throughput results: PubChem, several laboratories
# Mcl1-Noxa inh: disrupts binding of human Mcl-1 to Noxa peptide. hit rate 1.5% among 220,000. inhibition, % at 21.7 µM. TR-FRET Mcl-1/Noxa peptide binding, 2 h. AID 1022;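 active = compounds that cut the protein-peptide binding signal by more than 50% relative to plate controls in a single-dose test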;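 also: His-tagged Mcl-1 with rhodamine Noxa BH3 peptide and terbium anti-His antibody; 0% = Mcl-1 plus Noxa peptide wells and 100% = peptide-only wells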
# Target sequence (Q07820 whole entry, looked up): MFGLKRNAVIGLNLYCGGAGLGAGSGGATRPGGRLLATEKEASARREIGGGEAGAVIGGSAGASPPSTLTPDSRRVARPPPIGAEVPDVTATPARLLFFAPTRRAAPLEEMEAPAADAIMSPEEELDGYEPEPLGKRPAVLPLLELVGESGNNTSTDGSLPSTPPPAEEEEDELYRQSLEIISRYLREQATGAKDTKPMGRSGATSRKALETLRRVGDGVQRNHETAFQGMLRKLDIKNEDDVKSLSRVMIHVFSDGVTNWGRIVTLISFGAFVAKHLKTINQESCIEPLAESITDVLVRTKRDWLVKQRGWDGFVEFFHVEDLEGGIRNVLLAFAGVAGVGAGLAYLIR
# L929 necroptosis: blocks zVAD induced death of L929 cells. L929 zVAD necroptosis rescue, ATP luminescence, 24 h; with zVAD 60 µM. viability rescue, % at 10 µM. hit rate 0.38% among 220,000. AID 1377;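 active = activation, scaled between plate controls, above about 75%, limit read from the data; inactive = activation under that limit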;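 also: 0% = zVAD with DMSO and 100% = DMSO alone without zVAD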
# Mcl1 Bid PPI: Mcl-1/Bid interaction inhibition; TR-FRET Mcl-1/Bid-Dy647 peptide binding, 1536-well; inhibition, % at 21.7 µM; hit rate 0.97% among 220,000; Q07820;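 active = compounds that cut the binding signal by more than half at the single screening dose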;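 also: His-tagged Mcl-1 with europium anti-His antibody binding Bid BH3 peptide; 0% = Mcl-1 plus peptide wells and 100% = peptide-only wells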
# TNF necrop inh: blocks TNF-alpha induced death of Jurkat FADD-/- cells | activation (protection from cell death), % at 10 µM | hit rate 0.068% among 220,000 | Jurkat FADD-/- TNF necroptosis rescue, ATP luminescence, 24 h; 0 = TNF only, 100 = no-TNF cells;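 active = activation, meaning protection from cell death, of at least 50% relative to plate controls; inactive = activation below 50%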;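 also: necroptosis triggered by 40 ng/mL TNF-alpha added together with compound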
# MCL1-BIM inh: disrupts human MCL1 binding to BIM-BH3 peptide. Q07820. GST-MCL1 / FITC-Bim-BH3 fluorescence polarization. inhibition, % at 10.9 µM. hit rate 0.68% among 320,000;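 active = inhibition above the mean inhibition of all tested compounds plus 3 SD, set per campaign, cut at about 40% in these data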;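 also: 0% = DMSO wells and 100% = unlabeled Bim-BH3 peptide control; higher means more loss of mP so more displacement of Bim peptide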
# Mcl-1 Bim block: inhibitors of Bim-Mcl-1 interaction, human; hit rate 0.1% among 190,000; inhibition, % at 10 µM; Bead-based flow cytometry, Bim peptide-Mcl-1 binding; AID 1009; in the data active = inhibition above about 40%;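 also: 0% = no compound tracer wells and 100% = peptide blocker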
# * = called active by the depositor; x = no result shown; + = active, no number. Compounds with a hit are over-represented: about 2.4% of the library has one in this group of screens.
SMILES,Mcl1-Noxa inh,L929 necroptosis,Mcl1 Bid PPI,TNF necrop inh,MCL1-BIM inh,Mcl-1 Bim block
COc1ccc(OC)c(/C=N/N(C)c2ccccc2)c1,18.3,0.4,-25.2,-1.7,-5.5,1.0
CC(=O)c1ccc(OC(=O)COc2ccccc2Cl)cc1,x,x,x,x,3.2,x
CCCCNC(=O)O[C@H]1C[C@@H]2CCN3C(=O)CCC[C@H]([C@H]1Cc1ccccc1)[C@H]23,x,x,x,x,6.5,x
CC(=O)c1ccc(N2C(=O)C3C(C2=O)C(C(=O)c2ccc(Cl)cc2)N2CCCC32)cc1 (stereo not drawn),10.3,-0.3,-91.1,-9.9,x,1.0
CN1CCN(c2ccc(NC(=O)Cc3ccccc3)cc2)CC1,22.4,-0.7,-12.2,-0.8,0.1,-2.0
Cc1cccc(NC(=O)C2CCN(S(=O)(=O)c3cccc4nsnc34)CC2)n1,3.8,0.9,-13.0,0.5,-2.6,-1.0
COc1cccc(N=Nc2ccc(O)c3ncccc23)c1,x,x,x,x,7.6,x
COc1ccc2cc3c(N)nn(C(=O)c4ccc(Cl)c([N+](=O)[O-])c4)c3nc2c1,16.9,7.6,54.1*,6.8,15.1,8.0
COc1cc(CN2CCC(n3nccc3NC(=O)c3ccc4c(c3)OCO4)CC2)ccc1O,x,x,x,x,-2.4,x
O=C(Nc1ccc(Oc2ccc3c(c2)C(=O)N(c2ccc(O)cc2)C3=O)cc1)c1cccs1,-61.9,1.1,65.8*,2.2,-2.4,-2.0
CC1(C)Oc2ccc3ccc(=O)oc3c2C(/C=N/O)=C1Cl,x,x,x,x,-26.9,x
COc1ccc(-c2n[nH]c(=S)n2-c2ccc3c(c2)OCCO3)cc1,45.2,1.0,-51.6,0.8,-13.2,-3.0
CCOc1cc(C(=O)NC2CCCCCCC2)cc(OCC)c1OCC,x,x,x,x,0.3,x
CC(=O)Oc1cccc2c1C(=O)c1c(OC(C)=O)cc(C(=O)O)cc1C2=O,21.4,1.1,21.8,0.3,10.4,0.0
OCCNc1nc(Nc2ccccc2)nc(Nc2ccccc2)n1,91.7*,2.8,-1.4,1.9,-2.2,-1.0
O=C(N/N=C/c1c[nH]c2ccccc12)c1cc(-c2ccccc2)n[nH]1,28.4,55.0,-3.1,-0.4,3.6,-3.0
CCN1CCN(C(c2cccs2)C(C)NC(=O)c2cccc(OC)c2)CC1 (stereo not drawn),x,x,x,x,6.2,x
Cc1cccc(C)c1OCC(=O)Nc1ccc2c(c1)OCCO2,x,x,x,x,-11.1,x
Cc1ccc(C(=O)Oc2ccc(C(=O)COC(=O)C3CC(=O)N(Cc4ccco4)C3)cc2)cc1 (stereo not drawn),-216.3,-0.2,57.0*,-5.6,11.1,0.0
CSc1cccc(NS(=O)(=O)c2cn(C)cn2)c1,x,x,x,x,1.6,x
N#Cc1ccsc1NC(=O)COc1ccc(-c2nnco2)cc1,64.6*,4.7,-27.5,0.9,19.1,1.0
O[C@@H]1CN(C2CCCCC2)CC[C@H]1N1CCN(CCc2ccccc2)CC1,x,x,x,x,6.8,x
O=S(=O)(Nc1ccc2nc(-c3ccc(Br)o3)[nH]c2c1)c1ccccc1,52.1*,6.0,-29.8,-5.7,x,-1.0
Cc1ccc(C(=O)C[n+]2cccc3cc(C)ccc32)cc1,26.7,-0.5,-12.9,-0.5,8.6,2.0
COC(=O)[C@@H]1[C@H]2C[C@H]3c4[nH]c5ccccc5c4CCN3C[C@@H]2CC[C@@H]1O,x,x,x,x,0.5,x
SMILES,Mcl1-Noxa inh,L929 necroptosis,Mcl1 Bid PPI,TNF necrop inh,MCL1-BIM inh,Mcl-1 Bim block
CCOC(=O)C1CCN(CC(=O)Nc2c(C(=O)OC)[nH]c3cccc(Cl)c23)CC1,3.7,-0.1,99.3*,-6.2,-3.3,0.0
O=C(CCc1ccccc1)Nc1ccc(N2CCOCC2)cc1,52.6*,1.3,-13.3,2.6,5.5,-4.0
CCN(c1ccccc1)S(=O)(=O)c1ccc(Cl)c(NC(=O)COC(=O)c2cc(O)c3ccccc3c2O)c1,54.6*,-0.7,-48.7,-12.1,22.4,x
CN(C(=O)COC(=O)c1ccc(Br)c([N+](=O)[O-])c1)c1c(N)n(Cc2ccccc2)c(=O)[nH]c1=O,x,x,x,x,-3.5,x
Brc1ccc(C2=CC(c3cccs3)n3ncnc3N2)cc1 (stereo not drawn),-17.6,-0.1,-45.6,-0.9,+,-5.0
CCc1nc(-c2ccccc2)c2ccccn12,62.3*,4.3,8.5,-0.9,-1.5,0.0
COc1cccc(C(=O)Nc2ccc(N(C)C)cc2)c1OC,65.1*,1.1,-42.4,0.8,4.8,-5.0
O=C(O)/C=C/C(=O)c1ccc2c(c1)CCc1ccccc1-2,x,x,x,x,15.4,x
O=C1NC(=S)N/C1=C/c1cccn1-c1ccc([N+](=O)[O-])cc1,79.9*,0.1,-42.0,-2.9,13.8,-4.0
COc1ccccc1C(=O)N=Nc1c(O)[nH]c2ccc([N+](=O)[O-])cc12,78.3*,0.9,-9.8,-5.4,x,26.0
O=C(CSc1ccccc1)NCCCN1CCOCC1,15.8,1.0,-7.9,0.6,5.5,-3.0
COC(=O)c1c(-c2ccc(C)cc2)csc1NC(=O)c1c(-c2ccccc2)noc1C,-43.1,0.7,-40.8,2.7,-0.9,-9.0
CCCC(C(=O)O)N1C(=O)/C(=C/c2cccn2C)SC1=S (stereo not drawn),52.0*,1.9,1.2,0.4,-113.6,-2.0
Cc1cccc2c1c1ccc3c(c1n2C)C(=O)C=CC3=O,108.5*,13.5,40.1,-22.6,x,x
Cc1ccc2c(c1)C(c1ccc(F)cc1)N(C(=O)c1ccccc1Br)CC(=O)N2 (stereo not drawn),x,x,x,x,9.1,x
CCCc1cc(=O)[nH]c(SCC(=O)c2c(C)[nH]c3ccccc23)n1,11.0,0.4,76.2*,0.8,-2.2,x
COc1cccc(-c2ncc3ccccc3c2COC(=O)N(C)C)c1,x,x,x,x,-2.2,x
CN(CC(=O)Nc1cccc(C#N)c1)Cc1ccc(Cl)cc1,4.8,-1.3,86.2*,1.6,-3.1,0.0
CCC(=O)Oc1ccc2c(=O)c(-c3ccc4ccccc4n3)c(CC)oc2c1C,82.3*,0.4,-20.4,1.8,1.0,-6.0
CC(Oc1ccccc1F)C(=O)NCCN1CCCCC1 (stereo not drawn),-3.5,0.0,59.2*,-2.9,1.8,2.0
COc1cccc(N/C=C/C(=O)c2ccc(Br)cc2)c1,x,-0.2,x,-2.1,-5.1,x
CC(C)c1ccc(-c2nc3c([nH]2)c(=O)n(C)c(=O)n3C)cc1,-2.9,-1.1,-19.4,-0.5,4.4,-3.0
O=C(Cc1ccc(Cl)cc1)Nc1ccc(-c2nnc(-c3ccco3)o2)cc1,26.3,55.2,38.8,1.2,-30.2,0.0
CCC(=O)N1CCc2cc(S(=O)(=O)N3CCCCCC3)ccc21,x,x,x,x,-1.6,x
Cc1ccc(C2=NN(C(=O)CCCC(=O)O)C(c3ccc4c(c3)OCO4)C2)cc1 (stereo not drawn),x,x,x,x,-2.6,x
COc1cc2[nH]c3c(N4CCN(c5ccccn5)CC4)ncnc3c2cc1OC,63.6*,2.7,-16.0,-8.6,-15.4,4.0
Cc1ccc(S(=O)(=O)Nc2cccc3ncccc23)cc1,-3.7,-0.3,-19.1,1.3,2.5,x
COc1ccc(C2=NS(=O)(=O)N(C)C(C(=O)N3CCCCC3)=C2)cc1OC,x,x,x,x,-9.2,x
COc1ccc2c(c1)Cc1sc(NC(=O)c3ccccc3)nc1-2,11.0,0.4,-9.1,-1.4,2.9,1.0
